About 2,000 (36%) of roughly 5,500 compounds were called active. Not shown: some 18% with an inconclusive outcome. Cut-off read from the data, not from the text of the source: active = normalized growth mostly below about 0.91 (no sharp cut-off); inconclusive = no clear call, values can overlap the other calls; inactive = mostly above about 0.92. The list shows a part of the results.
Test: chemical genetic growth profiling, strain panel (AID 1159580);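 note: tested at 20 µM; growth read once vehicle control cultures reached saturation at 30 °C; 1 = growth at the plate median or of vehicle wells; lower values mean less growth of the strain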
Details: S. cerevisiae deletion strains, growth OD
[1] = locus YAR019C, strain CDC15, active compounds read low
[2] = locus YBL105C, strain PKC1, active compounds read low
[3] = locus YBR135W, strain CKS1, active compounds read low
[4] = locus YBR136W, strain MEC1, active compounds read low
[5] = locus YBR160W, strain CDC28, active compounds read low
[6] = locus YDL017W, strain CDC7, active compounds read low
[7] = locus YDL028C, strain MPS1, active compounds read low
[8] = locus YDL101C, strain DUN1, active compounds read low
[9] = locus YDL108W, strain KIN28, active compounds read low
[10] = locus YDL132W, strain cdc53, active compounds read low
[11] = locus YDL214C, strain PRR2, active compounds read low
[12] = locus YDR052C, strain DBF4, active compounds read low
[13] = locus YDR054C, strain cdc34, active compounds read low
[14] = locus YDR226W, strain ADK1, active compounds read low
[15] = locus YDR477W, strain SNF1, active compounds read low
[16] = locus YER123W, strain YCK3, active compounds read low
[17] = locus YER133W, strain GLC7, active compounds read low
[18] = locus YFL009W, strain cdc4, active compounds read low
[19] = locus YFL029C, strain CAK1, active compounds read low
[20] = locus YFR003C, strain YPI1, active compounds read low
[21] = locus YFR019W, strain FAB1, active compounds read low
[22] = locus YFR028C, strain CDC14, active compounds read low
[23] = locus YGR040W, strain KSS1, active compounds read low
[24] = locus YGR052W, strain FMP48, active compounds read low
[25] = locus YGR092W, strain DBF2, active compounds read low
[26] = locus YHR030C, strain SLT2, active compounds read low
[27] = locus YHR079C, strain IRE1, active compounds read low
[28] = locus YHR082C, strain KSP1, active compounds read low
[29] = locus YHR205W, strain SCH9, active compounds read low
[30] = locus YIL147C, strain SLN1, active compounds read low
[31] = locus YJL095W, strain BCK1, active compounds read low
[32] = locus YJL128C, strain PBS2, active compounds read low
[33] = locus YJL157C, strain FAR1, active compounds read low
[34] = locus YJR016C, strain ILV3, active compounds read low
[35] = locus YJR066W, strain TOR1 (second series), active compounds read low
[36] = locus YJR066W, strain TOR1, active compounds read low
[37] = locus YKL048C, strain ELM1, active compounds read low
[38] = locus YKL067W, strain YNK1, active compounds read low
[39] = locus YKL101W, strain HSL1, active compounds read low
[40] = locus YKL193C, strain SDS22, active compounds read low
[41] = locus YKL203C, strain TOR2, active compounds read low
[42] = locus YLR113W, strain HOG1, active compounds read low
[43] = locus YLR133W, strain CKI1, active compounds read low
[44] = locus YLR403W, strain SFP1, active compounds read low
[45] = locus YML070W, strain DAK1, active compounds read low
[46] = locus YMR001C, strain CDC5, active compounds read low
[47] = locus YMR205C, strain PFK2 (second series), active compounds read low
[48] = locus YMR277W, strain FCP1, active compounds read low
[49] = locus YNL006W, strain LST8, active compounds read low
[50] = locus YNL020C, strain ARK1, active compounds read low
[51] = locus YNL161W, strain CBK1, active compounds read low
[52] = locus YNL183C, strain NPR1, active compounds read low
[53] = locus YNL207W, strain RIO2, active compounds read low
[54] = locus YNL222W, strain SSU72, active compounds read low
[55] = locus YNL307C, strain MCK1 (second series), active compounds read low
[56] = locus YOL078W, strain AVO1, active compounds read low
[57] = locus YOL136C, strain PFK27, active compounds read low
[58] = locus YOR061W, strain CKA2, active compounds read low
[59] = locus YOR119C, strain RIO1, active compounds read low
[60] = locus YOR231W, strain MKK1, active compounds read low
[61] = locus YOR329C, strain SCD5, active compounds read low
[62] = locus YPL031C, strain PHO85, active compounds read low
[63] = locus YPL153C, strain RAD53, active compounds read low
[64] = locus YPL204W, strain HRR25, active compounds read low
[65] = locus YPL209C, strain IPL1, active compounds read low
[66] = locus YPL256C, strain CLN2, active compounds read low
[67] = locus YPR025C, strain CCL1, active compounds read low
[68] = locus YPR106W, strain ISR1, active compounds read low
[69] = locus YPR111W, strain DBF20, active compounds read low
[70] = strain NNK1, active compounds read low
[71] = strain TSCII, active compounds read low

Measured: normalized growth

CC(C)c1c(C(=O)c2ccccc2)c(-c2ccccc2)c(-c2ccc(F)cc2)n1CC[C@@H](O)C[C@@H](O)CC(=O)O
inactive: locus YAL030W, strain snc1, active compounds read low 0.94 | locus YBR009C, strain hhf1, active compounds read low 0.924 | locus YBR171W, strain sec66, active compounds read low 0.984 | locus YCL011C, strain gbp2, active compounds read low 0.942 | locus YCL069W, strain vba3, active compounds read low 0.934 | locus YDL005C, strain med2, active compounds read low 0.987 | locus YDL040C, strain nat1, active compounds read low 0.99 | locus YDR001C, strain nth1, active compounds read low 0.957 | locus YDR159W, strain sac3, active compounds read low 0.882 | locus YDR195W, strain ref2 1.04 | locus YDR297W, strain sur2, active compounds read low 0.946 | locus YDR335W, strain msn5, active compounds read low 0.919 | locus YDR392W, strain spt3, active compounds read low 1.01 | locus YEL037C, strain rad23, active compounds read low 0.935 | locus YEL061C, strain CIN8 (second series), active compounds read low 0.955 | locus YER016W, strain bim1, active compounds read low 0.949 | locus YER111C, strain swi4, active compounds read low 0.981 | locus YER155C, strain BEM2 (second series), active compounds read low 0.917 | locus YGL167C, strain pmr1, active compounds read low 1 | locus YGL173C, strain kem1, active compounds read low 0.907 | locus YGL227W, strain vid30, active compounds read low 0.962 | locus YGL240W, strain doc1, active compounds read low 0.981 | locus YJL095W, strain BCK1 (second series), active compounds read low 0.957 | locus YJL115W, strain asf1, active compounds read low 0.953 | locus YJL129C, strain trk1, active compounds read low 0.916 | locus YJL164C, strain tpk1, active compounds read low 0.922 | locus YJL166W, strain qcr8, active compounds read low 0.926 | locus YKL160W, strain elf1, active compounds read low 0.921 | locus YKR026C, strain gcn3, active compounds read low 0.952 | locus YKR091W, strain srl3, active compounds read low 0.98 | locus YLL026W, active compounds read low 0.937 | locus YLL041C, strain sdh2, active compounds read low 0.981 | locus YLR027C, strain aat2, active compounds read low 0.933 | locus YLR258W, strain gsy2, active compounds read low 0.932 | locus YLR262C, strain YPT6 (second series), active compounds read low 0.973 | locus YLR320W, strain mms22, active compounds read low 0.899 | locus YLR342W, strain FKS1, active compounds read low 0.94 | locus YLR384C, strain iki3, active compounds read low 0.959 | locus YML120C, strain ndi1, active compounds read low 0.93 | locus YMR058W, strain fet3, active compounds read low 0.909 | locus YMR129W, active compounds read low 0.946 | locus YMR205C, strain PFK2, active compounds read low 0.946 | locus YNL071W, strain lat1, active compounds read low 0.939 | locus YNL209W, strain ssb2, active compounds read low 0.939 | locus YNL248C, strain rpa49, active compounds read low 1.02 | locus YNL322C, strain KRE1 (second series), active compounds read low 0.977 | locus YNR049C, strain mso1, active compounds read low 0.952 | locus YOR080W, strain dia2, active compounds read low 0.939 | locus YOR106W, strain vam3, active compounds read low 0.877 | locus YOR265W, strain rbl2, active compounds read low 0.95 | locus YOR290C, strain snf2, active compounds read low 0.895 | locus YPL078C, strain atp4, active compounds read low 0.908 | locus YPL106C, strain sse1, active compounds read low 1.11 | locus YPL240C, strain hsp82, active compounds read low 0.971

COc1ccc(NNC(=O)c2sc3ccccc3c2Cl)cc1
inactive: [1] 0.921 | [2] 0.927 | [3] 0.915 | [4] 0.922 | [5] 0.927 | [6] 0.936 | [7] 0.929 | [8] 0.954 | [9] 0.93 | [10] 0.959 | [12] 0.935 | [13] 0.923 | [14] 0.938 | [15] 0.694 | [18] 0.941 | [19] 0.92 | [20] 0.93 | [22] 0.92 | [28] 0.656 | [29] 0.612 | [30] 0.924 | [32] 0.878 | [34] 0.903 | [36] 0.579 | [40] 0.923 | [46] 0.925 | [48] 0.926 | [49] 0.914 | [51] 0.918 | [52] 0.595 | [53] 0.948 | [54] 0.906 | [56] 0.913 | [61] 0.927 | [65] 0.918 | [67] 0.929 | [68] 0.907 | [69] 0.918 | [70] 0.908 | [71] 0.923
active: [11] 0.692 | [16] 0.287 | [17] 0.663 | [21] 0.37 | [23] 0.681 | [24] 0.558 | [25] 0.117 | [26] 0.302 | [27] 0.502 | [31] 0.341 | [33] 0.544 | [35] 0.243 | [37] 0.658 | [38] 0.587 | [39] 0.657 | [41] 0.686 | [42] 0.293 | [43] 0.627 | [44] 0.563 | [45] 0.419 | [47] 0.659 | [50] 0.643 | [55] 0.262 | [57] 0.433 | [58] 0.299 | [59] 0.604 | [60] 0.507 | [62] 0.657 | [63] 0.525 | [64] 0.576 | [66] 0.441

COc1cc2c(cc1OC)C(C)N(C(=O)c1sc3ccccc3c1Cl)CC2 (stereo unspecified)
inactive: [1] 0.981 | [2] 0.975 | [3] 0.97 | [4] 0.975 | [5] 0.968 | [6] 0.98 | [7] 0.982 | [8] 0.982 | [9] 0.974 | [10] 0.974 | [11] 0.928 | [12] 0.989 | [13] 0.972 | [14] 0.975 | [15] 0.934 | [16] 0.9 | [17] 0.936 | [18] 0.972 | [19] 0.968 | [20] 0.978 | [21] 0.943 | [22] 0.977 | [23] 0.899 | [24] 0.981 | [25] 0.921 | [26] 0.93 | [27] 0.933 | [28] 0.958 | [29] 0.976 | [30] 0.984 | [31] 0.947 | [32] 0.955 | [33] 0.912 | [34] 0.97 | [35] 0.891 | [36] 0.983 | [37] 0.928 | [38] 0.943 | [39] 0.897 | [40] 0.981 | [41] 0.959 | [42] 0.865 | [43] 0.916 | [44] 0.906 | [45] 0.912 | [46] 0.975 | [47] 0.948 | [48] 0.978 | [49] 0.99 | [50] 0.922 | [51] 0.97 | [52] 0.948 | [53] 0.978 | [54] 0.966 | [55] 0.911 | [56] 0.972 | [57] 0.906 | [58] 0.914 | [59] 0.982 | [60] 0.891 | [61] 0.978 | [62] 0.927 | [63] 0.905 | [64] 0.905 | [65] 0.968 | [66] 0.894 | [67] 0.976 | [68] 0.963 | [69] 0.949 | [70] 0.972 | [71] 0.969

From PubChem BioAssay AID1159580 (chemical genetic matrix, 2015)
